Source: PubChem
An excerpt weighted towards active compounds, which were near 3.3% of everything screened.
Sm TGR inh – inhibitors of Schistosoma mansoni thioredoxin glutathione reductase; AID 485364; Q962Y6; 360,000 compounds, 3% hits; purified TGR, DTNB reduction, TNB absorbance 405 nm; Potency, µM (series often up to 114 µM), for inactives: top-dose activity change, negative = inhibition, hits mostly inhibitors; further: nearly all actives have a fitted effect of over 60% in size
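TGR 20 nM + NADPH 100 uM (dispensed conc.), cpd preinc 15 min RT; start with NADPH (500 uM addition) then DTNB (15 mM addition). Kinetic TNB absorbance, 405 nm filter. Four-parameter Hill fit across titration.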
Giardia FBPA inh-1 – inhibitors of Giardia lamblia fructose-1,6-bisphosphate aldolase; purified Giardia FBPA; Potency, µM (titrated, usually from 59.6 µM), for the others: at the top dose activity, negative = inhibition, most hits filed as inhibitors; 290,000 compounds, 0.71% hits; AID 2451; further: nearly all actives have a fitted effect of over 55% in size
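Giardia FBPA (40 nM reagent) was preincubated 10 min at RT with compound (up to 57.5 uM final), then substrate plus GAPDH/TPI/NAD/arsenate coupling system with diaphorase/resazurin was added; resorufin fluorescence (525/598 nm) was read after 20 min.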
TbPYK inhibitor – blocks Trypanosoma brucei pyruvate kinase; Q57TT1; TbPYK enzyme, Kinase-Glo Plus ATP luminescence, 45 min; Potency, µM (doses to about 76.8 µM), for inactives: at the highest dose activity, negative = inhibition, actives largely listed as inhibitors; 410,000 compounds, 0.12% hits; further: nearly all actives have a fitted effect of over 50% in size
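Glycolytic pyruvate kinase of T. brucei was incubated with substrate, test compound and 130 uM ADP for 45 minutes at room temperature. Luminescent Kinase-Glo Plus signal was measured after 10 minutes.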
LmPK inhibitor – LmPK (Leishmania mexicana) enzyme inhibition; purified LmPK, Kinase-Glo ATP luminescence, 1 h; Potency, µM (top dose mostly 57.5 µM), inactives show at the top dose activity change, negative = inhibition, usual class: inhibitors; 290,000 compounds, 0.37% hits; AID 1721
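ATP generated from ADP (0.1 mM) and PEP (0.5 mM) by 0.1 nM LmPK over 1 h at room temperature (pH 7.2 imidazole buffer) was detected by coupled luciferase luminescence. Values were normalized to uninhibited and no-enzyme wells.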
RE007 growth inh – less growth of the S. pombe RE007 Vpr strain. S. pombe RE007 Vpr strain, BacTiter-Glo ATP luminescence, 24 h. Potency, µM (highest dose often 92.2 µM), for inactives: at the top dose activity change, negative = less growth, hits mostly inhibitors. 360,000 compounds, 0.21% hits. AID 651644; active means well fitted falling curve with a large enough effect; inconclusive means small, poorly fitted or top-dose-only effect; inactive means no such curve, though single readings can be large or run the other way; further: nearly all actives have a fitted effect of over 50% in size
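Fission yeast RE007 carrying one integrated HIV-1 vpr copy, seeded at OD 0.01 in PMG+AL medium with 23 nL pinned compound. Grown 24 h at 30 degrees; viability read by BacTiter-Glo luminescence after 5 min.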
Giardia growth – blocks growth of Giardia lamblia trophozoites | shares compounds with Giardia FBPA inh-1 | Giardia lamblia trophozoite growth inhibition | Potency, µM (highest dose often 57.5 µM), inactives show top-dose activity change, negative = inhibition, actives largely listed as inhibitors | 1,500 compounds, 5% hits;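 further: trophozoites exposed to compound for 48 h at 37 °C; nearly all actives have a fitted effect of over 70% in size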
Mammal cell tox – mammalian cytotoxicity of Giardia aldolase inhibitor hits; mammalian cell viability counter-screen, qHTS; shares compounds with Giardia FBPA inh-1; 1,500 compounds, 4% hits; Potency, µM (highest dose often 57.5 µM), without a hit: top-dose viability change, negative = toxicity, most hits filed as inhibitors;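 further: Chinese hamster ovary cells used as mammalian cytotoxicity surrogate; viability measured as cellular ATP by luminescence; compound exposure lasted 48 h before reading; nearly all actives have a fitted effect of over 60% in size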
Giardia FBPA inh-2 – confirmation of Giardia fructose-bisphosphate aldolase inhibitors. purified Giardia aldolase enzyme activity, qHTS. shares compounds with Giardia FBPA inh-1. Potency, µM (titrated, usually from 57.5 µM), for the others: at the highest dose activity change, negative = inhibition, actives largely listed as inhibitors. 1,500 compounds, 5% hits; further: nearly all actives have a fitted effect of over 45% in size
Rabbit FBPA inh – rabbit FBP aldolase inhibition by Giardia aldolase hits; shares compounds with Giardia FBPA inh-1; Rabbit muscle FBPA enzyme inhibition, selectivity counter-screen; Potency, µM (titrated, usually from 57.5 µM), for the others: top-dose activity, negative = inhibition, hits mostly inhibitors; 1,500 compounds, 4% hits; AID 2794; further: nearly all actives have a fitted effect of over 60% in size
Target sequence (P00883 whole entry, looked up): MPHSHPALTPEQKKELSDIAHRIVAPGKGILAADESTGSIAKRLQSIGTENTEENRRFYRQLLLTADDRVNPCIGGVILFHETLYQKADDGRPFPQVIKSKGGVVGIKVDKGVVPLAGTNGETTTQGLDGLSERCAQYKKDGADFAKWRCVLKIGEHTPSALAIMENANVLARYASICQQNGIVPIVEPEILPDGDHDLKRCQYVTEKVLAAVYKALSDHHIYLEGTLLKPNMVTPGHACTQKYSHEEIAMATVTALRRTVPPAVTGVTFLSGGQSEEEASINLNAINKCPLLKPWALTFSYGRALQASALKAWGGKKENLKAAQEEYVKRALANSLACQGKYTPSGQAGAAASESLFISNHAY
GAPDH counter – counter-screen for Giardia aldolase inhibitors: GAPDH coupling enzyme. shares compounds with Giardia FBPA inh-1. GAPDH coupling enzyme counterscreen, biochemical, qHTS. Potency, µM (highest dose often 57.5 µM), for inactives: top-dose activity change, negative = inhibition, actives largely listed as inhibitors. 1,500 compounds, 6% hits; further: nearly all actives have a fitted effect of over 55% in size
Starred values were filed as active, the others as inactive; [ ] = remark or other dose. Unless noted, the call rests on the fitted dose curve; in most records, active means well fitted curve in the direction sought with a large enough effect; inconclusive means small, poorly fitted or top-dose-only effect, or another doubt; inactive means no such curve, though single readings can be large; an effect the other way counts as inactive or inconclusive. On the % scale 0 is the no-effect control and ±100 the full control effect; potency means the concentration at half of the fitted maximal effect.

Results for CC1CN(C(=S)NC(=O)c2ccc([N+](=O)[O-])cc2)CC(C)O1 (configuration not stated) ?
Sm TGR inh: -1%; Giardia FBPA inh-1: 20µM*; TbPYK inhibitor: -32%; LmPK inhibitor: -20%; RE007 growth inh: 0%; Giardia growth: 5µM*; Mammal cell tox: 10%; Giardia FBPA inh-2: 1%; Rabbit FBPA inh: 14%; GAPDH counter: 3%

Results for O=C(CN1C(=O)NC2(CCCC2)C1=O)OCc1ccc(Cl)c(Cl)c1 ?
Sm TGR inh: -3%; TbPYK inhibitor: -2%; RE007 growth inh: -8%

What do the screens show for `CCC(=O)Nc1ccc(Cl)c(NC(=S)NC(=O)c2ccco2)c1`?
Sm TGR inh: inconclusive; Giardia FBPA inh-1: inconclusive; TbPYK inhibitor: -3%; LmPK inhibitor: -5%; RE007 growth inh: 2%

Results for CC(C)[C@@H](C(=O)N1CCN(C(=O)OC(C)(C)C)CC1)n1cc(CCO)nn1 ?
Sm TGR inh: 12%; Giardia FBPA inh-1: 7%; TbPYK inhibitor: 2%; LmPK inhibitor: 2%; RE007 growth inh: 6%

Results for CC1CCN(c2ccc(/C=N\Nc3nncn3N)cc2[N+](=O)[O-])CC1 ?
Sm TGR inh: -17%; Giardia FBPA inh-1: 11µM*; TbPYK inhibitor: -7%; LmPK inhibitor: 1%; RE007 growth inh: -30%; Giardia growth: 11µM*; Mammal cell tox: 15%; Giardia FBPA inh-2: inconclusive; Rabbit FBPA inh: -25%; GAPDH counter: inconclusive

How did CN1C(=O)NC(=O)/C(=C\c2ccc([N+](=O)[O-])o2)C1=O do in these assays?
Sm TGR inh: 7.9µM*; Giardia FBPA inh-1: 18µM*; TbPYK inhibitor: inconclusive; LmPK inhibitor: -26%; RE007 growth inh: -10%; Giardia growth: inconclusive; Mammal cell tox: -5%; Giardia FBPA inh-2: inconclusive; Rabbit FBPA inh: inconclusive; GAPDH counter: inconclusive

How did CC(C)(C)c1ccc(OCCCn2ccnc2)cc1 do in these assays?
Sm TGR inh: 9%; Giardia FBPA inh-1: 28µM*; TbPYK inhibitor: 16%; LmPK inhibitor: 1%; RE007 growth inh: -4%; Giardia growth: 12%; Mammal cell tox: 1%; Giardia FBPA inh-2: -3%; Rabbit FBPA inh: -8%; GAPDH counter: -2%

Results for Nn1c(SCC(=O)Nc2ccccc2C(F)(F)F)nncc1=O ?
Sm TGR inh: 1%; Giardia FBPA inh-1: 20µM*; TbPYK inhibitor: -7%; LmPK inhibitor: -7%; RE007 growth inh: -1%; Giardia growth: -13%[10.4 µM]; Mammal cell tox: 10%; Giardia FBPA inh-2: 1%; Rabbit FBPA inh: -1%; GAPDH counter: 8%

What do the screens show for `Cc1nnc(SCC2=C(C(=O)O)N3C(=O)C(NC(=O)Cn4nc(C(F)F)cc4C)C3SC2)s1` (configuration not stated)?
Sm TGR inh: 40µM*; Giardia FBPA inh-1: 14µM*; TbPYK inhibitor: -4%; LmPK inhibitor: -1%; RE007 growth inh: 8%; Giardia growth: 7%[10.4 µM]; Mammal cell tox: 7%; Giardia FBPA inh-2: -6%; Rabbit FBPA inh: 1%; GAPDH counter: -1%
